Test systems include NCI-H23 lung; NCI-H226 lung; NCI-H322M lung; HOP-62 NSCLC; NCI-H460 lung; HOP-92 NSCLC; NCI-H522 lung; A549/ATCC NSCLC; 786-0 renal; COLO 205 colon; DU-145 prostate; K-562 leukemia; MALME-3M melanoma; MDA-MB-231 breast; RXF 393 renal; SF-268 CNS; SF-295 CNS; SF-539 CNS; UACC-257 melanoma; M14 melanoma.
What all share (assay): NCI-60 one-dose screen, 48 h (100 = growth as untreated, 0 = no growth, -100 = all killed)
Conditions in all cases: 10 µM unless noted

Molecules are shown by their SMILES. Compounds without any hit were thinned out: in the full panel of roughly 83,000, 20% have a hit.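 Single-dose data. Exposure time 48 hours. Values below 10 considered active.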 A number with no mark means an inactive call. The source made the active and inactive calls.

As for `Cc1nssc1=S`, the growth in the assay on NCI-H23 lung is 91.5%; in the assay on NCI-H226 lung, 99.6%; in the assay with NCI-H322M lung it was 85.2%; in the assay on HOP-62 NSCLC it was 107%; in the assay on NCI-H460 lung it was 109%; in the assay with HOP-92 NSCLC, 59.9%. Besides, the growth was 82.6% in the assay on NCI-H522 lung; 111% in the assay with A549/ATCC NSCLC; 95.3% in the assay with 786-0 renal; 91.2% with COLO 205 colon; 113% in the assay on DU-145 prostate; 93.8% in the assay on K-562 leukemia. Moreover, the growth with MALME-3M melanoma is 102%; in the assay on MDA-MB-231 breast, 112%; with RXF 393 renal, 113%; in the assay on SF-268 CNS, 106%; with SF-295 CNS it was 99.7%; with SF-539 CNS, 101%. In addition, the growth with UACC-257 melanoma was 102%; with M14 melanoma, 88.2%.

`COc1cc(NC(=O)c2cc(OC)c3ccn(C)c3c2)cc2c1C[C@]1(C)CC[C@@H](O)C(C)(C)[C@H]1O2`: the growth with NCI-H23 lung is 79.9%; in the assay with NCI-H226 lung, 106%; in the assay on NCI-H322M lung, 90.4%; in the assay with HOP-62 NSCLC, 46.1%; with NCI-H460 lung, 49.2%; in the assay on HOP-92 NSCLC, 44.6%. For the same compound, the growth in the assay with NCI-H522 lung is 76.1%; with A549/ATCC NSCLC, 63.6%; with 786-0 renal it was -1.08% (active); with COLO 205 colon it was 51.7%; in the assay with DU-145 prostate, 71.5%; with K-562 leukemia, 20.2%. Moreover, the growth is 49.9% with MALME-3M melanoma; 57.7% with MDA-MB-231 breast; 66.7% with SF-268 CNS; -39.6% (active) in the assay on SF-295 CNS; 20.3% in the assay on SF-539 CNS; 62.2% in the assay with UACC-257 melanoma. In addition, in the assay with M14 melanoma, the growth is 23.7%.

For the compound `CC(/C=C/C=C(\C)[C@H](O)[C@H](C)C(=O)O[C@H]1C[C@H](C)C=C2C=C[C@@]3(C)O[C@@H](O)CC(=O)[C@]3(C)[C@H]21)=C\C=C\C(=O)O`, the growth was -6.25% (active) with NCI-H23 lung; -3.28% (active) in the assay on NCI-H226 lung; 4.63% (active) with NCI-H322M lung; -3.68% (active) in the assay on HOP-62 NSCLC; 2.9% (active) with NCI-H460 lung; -14.2% (active) with HOP-92 NSCLC. Further, the growth in the assay with NCI-H522 lung is -11.8% (active); in the assay on A549/ATCC NSCLC, 3.63% (active); in the assay on 786-0 renal it was 1.96% (active); in the assay with COLO 205 colon, -55.9% (active); in the assay on DU-145 prostate it was 4.82% (active); in the assay with K-562 leukemia, 5.89% (active). For the same compound, the growth was -57% (active) in the assay with MALME-3M melanoma; 19.8% in the assay on MDA-MB-231 breast; -49.5% (active) with RXF 393 renal; 7.59% (active) in the assay with SF-268 CNS; 2.34% (active) with SF-295 CNS; -15.9% (active) in the assay with SF-539 CNS. Moreover, the growth with UACC-257 melanoma was 2.06% (active); in the assay on M14 melanoma, -51.3% (active).

Take `CC(=S)Nc1ccccc1`: the growth in the assay on NCI-H23 lung is 95.7%; in the assay with NCI-H226 lung, 89.3%; with NCI-H322M lung, 104%; in the assay with HOP-62 NSCLC, 82.2%; in the assay on NCI-H460 lung, 97.3%; in the assay with HOP-92 NSCLC it was 90.7%. Moreover, the growth in the assay on NCI-H522 lung is 88.2%; in the assay with A549/ATCC NSCLC, 79.6%; in the assay with 786-0 renal it was 104%; in the assay with COLO 205 colon, 99.8%; in the assay with DU-145 prostate it was 103%; in the assay on K-562 leukemia, 101%. Also, the growth with MALME-3M melanoma is 89%; in the assay on MDA-MB-231 breast, 95.5%; in the assay with RXF 393 renal, 107%; in the assay with SF-268 CNS, 107%; with SF-295 CNS, 105%; in the assay with SF-539 CNS, 102%. Besides, the growth in the assay with UACC-257 melanoma is 82.7%; with M14 melanoma it was 96.6%.

For `COc1ccc2c(c1)OC(N)=C(C#N)C2c1ccc(F)cc1` (centres undefined), the growth in the assay on NCI-H23 lung is 49.9%; with NCI-H226 lung, 80.9%; in the assay with NCI-H322M lung it was 55.7%; in the assay with HOP-62 NSCLC it was 41.3%; in the assay with NCI-H460 lung it was 15.8%; in the assay with HOP-92 NSCLC it was 59.8%. For the same compound, the growth is -10.1% (active) with NCI-H522 lung; 45.9% with A549/ATCC NSCLC; 28.1% in the assay on 786-0 renal; 30.6% in the assay on COLO 205 colon; 36.8% with DU-145 prostate; 12% in the assay on K-562 leukemia. For the same compound, the growth in the assay with MALME-3M melanoma was 61.6%; in the assay with MDA-MB-231 breast it was 56.7%; in the assay with RXF 393 renal it was 16.1%; in the assay with SF-268 CNS, 47.1%; in the assay with SF-295 CNS, 23.4%; in the assay on SF-539 CNS, 19.2%. For the same compound, the growth is 51.7% in the assay with UACC-257 melanoma and 14.1% in the assay on M14 melanoma.

Consider `O=C(N/N=C/c1ccccc1O)c1ccccc1O`, for which the growth in the assay with NCI-H23 lung was 37.5%; in the assay on NCI-H226 lung, 67%; with NCI-H322M lung, 32.6%; in the assay on HOP-62 NSCLC, 42.1%; in the assay on NCI-H460 lung, 13.2%; in the assay on HOP-92 NSCLC, 56.5%. Moreover, the growth in the assay on NCI-H522 lung was 6.88% (active); in the assay with A549/ATCC NSCLC, 45.4%; with 786-0 renal it was 25.8%; with COLO 205 colon, 55.5%; with DU-145 prostate it was 38.7%; with K-562 leukemia it was 37.8%. Besides, the growth is 47.9% with MALME-3M melanoma; 56.7% with MDA-MB-231 breast; 54% in the assay with RXF 393 renal; 36.6% in the assay with SF-268 CNS; 42.1% in the assay on SF-295 CNS; 34.5% in the assay with SF-539 CNS. Further, the growth is 5.06% (active) in the assay with UACC-257 melanoma and 36.5% with M14 melanoma.

Source of the values: PubChem BioAssay (NCI).
